According to the supplement of paper PMC10849652:
Of roughly 8,800 targets only a part is listed; those with a hit were picked by preference. About 0.5% of all pairs of compound and target were hits. Unmarked numbers belong to inactive results.

Legend:
Test in all cases: log2 fold change, soluble protein after heating vs DMSO (PISA); higher = thermal stabilisation; K562 lysate, 10 uM; active = over 0.2 and 3.5 SD of the protein, either way, in both replicates (recomputed)
[1] = compound: NCC(=O)Nc1ccc(-n2nc(C(F)(F)F)cc2-c2ccc3c(ccc4ccccc43)c2)cc1
In short: (§1)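 The values are log-two fold changes in thermal stability compared with solvent controls and come from duplicates. They were obtained by TMTpro 16plex LC-MS/MS, with channel sums equalised, on the supernatant after 21,000xg for 90 min. That supernatant came from crude K562 extract at 1 mg/mL protein treated with 10 μM compound for 30 min, heated for 3 min across 48°C-58°C, pooled and brought to 0.5% NP-40 at 4°C.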

vorinostat = compound: O=C(CCCCCCC(=O)Nc1ccccc1)NO [vorinostat]
In short: as §1

silmitasertib = compound: O=C(O)c1ccc2c(c1)nc(Nc1cccc(Cl)c1)c1ccncc12 [silmitasertib]
In short: as §1

[2] = compound: O=C1NC(=O)C(c2cnc3ccccn23)=C1c1cn2c3c(cc(F)cc13)CN(C(=O)N1CCCCC1)CC2
In short: as §1

entospletinib = compound: c1cn2cc(-c3ccc4cn[nH]c4c3)nc(Nc3ccc(N4CCOCC4)cc3)c2n1 [entospletinib]
In short: as §1

Sequence of UniProt P48426 (P48426 whole entry, looked up): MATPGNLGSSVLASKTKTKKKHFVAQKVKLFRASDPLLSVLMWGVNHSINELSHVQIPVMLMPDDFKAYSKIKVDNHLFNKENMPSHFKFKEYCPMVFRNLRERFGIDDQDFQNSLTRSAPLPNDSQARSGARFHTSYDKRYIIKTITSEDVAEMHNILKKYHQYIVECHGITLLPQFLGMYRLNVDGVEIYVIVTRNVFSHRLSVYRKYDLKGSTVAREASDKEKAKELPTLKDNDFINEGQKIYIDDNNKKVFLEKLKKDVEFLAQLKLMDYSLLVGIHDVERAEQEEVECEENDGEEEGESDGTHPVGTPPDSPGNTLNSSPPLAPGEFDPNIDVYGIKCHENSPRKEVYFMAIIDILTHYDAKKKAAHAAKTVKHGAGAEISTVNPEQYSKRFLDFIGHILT
Sequence of UniProt O00625 (O00625 whole entry, looked up): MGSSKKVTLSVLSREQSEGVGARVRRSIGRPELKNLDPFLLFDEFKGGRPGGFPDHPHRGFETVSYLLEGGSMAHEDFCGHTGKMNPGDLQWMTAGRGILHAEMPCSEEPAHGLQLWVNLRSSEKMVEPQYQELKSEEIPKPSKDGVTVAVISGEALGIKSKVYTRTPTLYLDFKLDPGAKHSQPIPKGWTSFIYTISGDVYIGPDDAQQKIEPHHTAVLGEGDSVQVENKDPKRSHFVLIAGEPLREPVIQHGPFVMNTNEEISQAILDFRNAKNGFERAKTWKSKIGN
Sequence of UniProt Q96I23 (Q96I23 whole entry, looked up): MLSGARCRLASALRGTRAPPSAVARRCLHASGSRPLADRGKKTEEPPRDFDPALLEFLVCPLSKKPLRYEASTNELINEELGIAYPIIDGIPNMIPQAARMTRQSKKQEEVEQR
Sequence of UniProt Q8WUM4 (Q8WUM4 whole entry, looked up): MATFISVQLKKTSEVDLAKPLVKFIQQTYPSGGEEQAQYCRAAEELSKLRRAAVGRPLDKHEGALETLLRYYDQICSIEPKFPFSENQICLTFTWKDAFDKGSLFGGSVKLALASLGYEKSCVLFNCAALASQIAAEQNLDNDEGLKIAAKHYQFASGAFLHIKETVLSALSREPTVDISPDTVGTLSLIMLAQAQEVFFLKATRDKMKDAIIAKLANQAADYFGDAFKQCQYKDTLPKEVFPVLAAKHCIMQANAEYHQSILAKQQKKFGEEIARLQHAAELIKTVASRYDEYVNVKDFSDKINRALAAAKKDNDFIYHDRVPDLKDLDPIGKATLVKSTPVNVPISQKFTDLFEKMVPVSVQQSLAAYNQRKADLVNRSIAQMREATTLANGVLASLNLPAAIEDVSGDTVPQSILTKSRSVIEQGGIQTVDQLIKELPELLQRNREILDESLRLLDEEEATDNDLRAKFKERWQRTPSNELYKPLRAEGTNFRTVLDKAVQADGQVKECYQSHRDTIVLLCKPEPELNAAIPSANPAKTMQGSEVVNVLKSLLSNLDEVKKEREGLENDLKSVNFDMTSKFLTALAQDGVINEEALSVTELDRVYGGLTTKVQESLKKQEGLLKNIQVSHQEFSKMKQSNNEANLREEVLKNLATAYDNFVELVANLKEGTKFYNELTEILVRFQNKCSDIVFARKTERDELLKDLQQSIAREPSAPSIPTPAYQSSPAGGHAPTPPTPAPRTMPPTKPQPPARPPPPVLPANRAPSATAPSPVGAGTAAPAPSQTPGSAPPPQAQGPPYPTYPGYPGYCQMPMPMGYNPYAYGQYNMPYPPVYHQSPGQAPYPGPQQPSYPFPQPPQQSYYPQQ
Sequence of UniProt O00329 (O00329 whole entry, looked up): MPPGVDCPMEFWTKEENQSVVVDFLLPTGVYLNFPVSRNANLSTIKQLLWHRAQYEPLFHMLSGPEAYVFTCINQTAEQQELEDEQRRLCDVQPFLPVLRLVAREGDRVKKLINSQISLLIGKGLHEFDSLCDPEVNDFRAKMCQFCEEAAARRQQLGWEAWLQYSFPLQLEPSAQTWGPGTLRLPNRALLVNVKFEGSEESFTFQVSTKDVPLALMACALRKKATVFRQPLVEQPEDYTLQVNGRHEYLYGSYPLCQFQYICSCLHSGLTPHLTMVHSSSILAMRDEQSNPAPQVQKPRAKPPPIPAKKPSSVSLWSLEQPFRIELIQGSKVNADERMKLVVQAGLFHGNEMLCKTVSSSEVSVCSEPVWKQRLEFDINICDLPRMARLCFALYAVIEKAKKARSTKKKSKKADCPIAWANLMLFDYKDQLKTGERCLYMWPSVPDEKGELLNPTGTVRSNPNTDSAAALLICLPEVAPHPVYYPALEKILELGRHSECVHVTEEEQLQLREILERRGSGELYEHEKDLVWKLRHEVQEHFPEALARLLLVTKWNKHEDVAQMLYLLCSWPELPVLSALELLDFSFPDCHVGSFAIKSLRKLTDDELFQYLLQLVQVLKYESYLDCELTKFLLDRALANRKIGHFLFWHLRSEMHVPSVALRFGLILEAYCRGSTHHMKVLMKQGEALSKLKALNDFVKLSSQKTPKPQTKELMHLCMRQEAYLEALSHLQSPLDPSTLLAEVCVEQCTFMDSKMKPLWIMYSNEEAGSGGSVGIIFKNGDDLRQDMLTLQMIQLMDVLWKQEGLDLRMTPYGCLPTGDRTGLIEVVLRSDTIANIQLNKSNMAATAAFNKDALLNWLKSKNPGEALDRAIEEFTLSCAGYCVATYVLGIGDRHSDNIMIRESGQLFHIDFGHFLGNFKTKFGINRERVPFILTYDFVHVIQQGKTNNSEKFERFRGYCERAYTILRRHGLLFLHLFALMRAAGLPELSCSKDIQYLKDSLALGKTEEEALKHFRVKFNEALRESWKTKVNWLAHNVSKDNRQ
Sequence of UniProt Q15054 (Q15054 whole entry, looked up): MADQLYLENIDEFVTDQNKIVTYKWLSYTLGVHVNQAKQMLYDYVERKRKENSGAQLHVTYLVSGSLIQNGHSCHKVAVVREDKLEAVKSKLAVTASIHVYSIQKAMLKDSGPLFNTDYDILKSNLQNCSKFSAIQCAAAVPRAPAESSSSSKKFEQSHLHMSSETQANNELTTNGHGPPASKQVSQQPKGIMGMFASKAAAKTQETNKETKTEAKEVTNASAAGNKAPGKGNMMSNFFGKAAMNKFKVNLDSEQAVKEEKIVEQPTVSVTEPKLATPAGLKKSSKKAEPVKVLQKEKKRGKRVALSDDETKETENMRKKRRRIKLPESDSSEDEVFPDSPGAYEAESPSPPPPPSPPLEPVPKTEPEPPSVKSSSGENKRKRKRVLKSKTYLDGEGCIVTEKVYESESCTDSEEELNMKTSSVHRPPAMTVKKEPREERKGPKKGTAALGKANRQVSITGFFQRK
Sequence of UniProt P0CAP2 (P0CAP2 whole entry, looked up): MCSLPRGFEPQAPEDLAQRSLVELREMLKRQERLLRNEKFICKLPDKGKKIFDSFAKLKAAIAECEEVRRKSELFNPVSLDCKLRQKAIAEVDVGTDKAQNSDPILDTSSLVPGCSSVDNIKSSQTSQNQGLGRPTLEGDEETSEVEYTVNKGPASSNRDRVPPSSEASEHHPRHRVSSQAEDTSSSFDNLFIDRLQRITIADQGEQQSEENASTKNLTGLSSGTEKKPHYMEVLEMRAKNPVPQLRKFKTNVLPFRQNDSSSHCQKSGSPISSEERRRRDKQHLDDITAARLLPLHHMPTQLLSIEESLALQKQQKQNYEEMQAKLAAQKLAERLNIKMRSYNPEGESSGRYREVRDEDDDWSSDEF
Sequence of UniProt Q29RF7 (Q29RF7 whole entry, looked up): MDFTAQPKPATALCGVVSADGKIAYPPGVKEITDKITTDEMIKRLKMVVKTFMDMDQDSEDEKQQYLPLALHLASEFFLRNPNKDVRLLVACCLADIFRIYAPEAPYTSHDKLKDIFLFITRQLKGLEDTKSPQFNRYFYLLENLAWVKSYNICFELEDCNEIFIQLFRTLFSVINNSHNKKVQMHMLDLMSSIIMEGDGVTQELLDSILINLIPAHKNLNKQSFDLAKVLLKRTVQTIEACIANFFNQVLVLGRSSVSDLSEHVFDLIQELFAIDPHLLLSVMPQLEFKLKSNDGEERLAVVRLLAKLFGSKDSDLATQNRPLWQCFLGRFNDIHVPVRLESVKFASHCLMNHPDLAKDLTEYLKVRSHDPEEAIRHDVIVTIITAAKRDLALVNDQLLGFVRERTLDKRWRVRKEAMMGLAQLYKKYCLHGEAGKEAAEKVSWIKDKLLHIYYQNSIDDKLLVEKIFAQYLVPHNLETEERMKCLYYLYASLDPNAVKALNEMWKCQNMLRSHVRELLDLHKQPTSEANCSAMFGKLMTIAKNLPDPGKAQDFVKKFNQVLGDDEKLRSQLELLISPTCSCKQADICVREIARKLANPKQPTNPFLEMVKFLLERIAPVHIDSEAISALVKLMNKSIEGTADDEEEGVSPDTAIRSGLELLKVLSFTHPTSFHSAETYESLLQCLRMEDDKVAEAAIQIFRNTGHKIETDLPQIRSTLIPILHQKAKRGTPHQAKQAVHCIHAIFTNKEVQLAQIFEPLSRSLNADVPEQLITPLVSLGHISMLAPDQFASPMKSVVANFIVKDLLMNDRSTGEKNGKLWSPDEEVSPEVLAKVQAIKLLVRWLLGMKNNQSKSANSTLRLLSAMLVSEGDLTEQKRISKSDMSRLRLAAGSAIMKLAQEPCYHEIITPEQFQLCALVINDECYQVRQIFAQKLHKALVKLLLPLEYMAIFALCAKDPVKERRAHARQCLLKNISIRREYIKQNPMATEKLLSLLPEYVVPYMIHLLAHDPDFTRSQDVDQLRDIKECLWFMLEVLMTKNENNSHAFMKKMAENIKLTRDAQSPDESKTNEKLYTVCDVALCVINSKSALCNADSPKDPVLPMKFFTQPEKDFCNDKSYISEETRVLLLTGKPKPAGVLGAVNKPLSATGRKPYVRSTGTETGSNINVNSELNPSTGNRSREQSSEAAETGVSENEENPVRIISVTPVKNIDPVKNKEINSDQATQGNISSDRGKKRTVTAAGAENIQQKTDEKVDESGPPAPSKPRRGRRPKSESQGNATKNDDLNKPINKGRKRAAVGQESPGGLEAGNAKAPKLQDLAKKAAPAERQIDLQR
Sequence of UniProt Q9H0N5 (Q9H0N5 whole entry, looked up): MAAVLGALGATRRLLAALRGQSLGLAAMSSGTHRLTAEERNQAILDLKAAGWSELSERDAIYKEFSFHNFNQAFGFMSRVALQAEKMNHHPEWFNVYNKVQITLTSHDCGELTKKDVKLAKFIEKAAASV

Target | log2 fold change [1] | log2 fold change (vorinostat) | log2 fold change (silmitasertib) | log2 fold change [2] | log2 fold change (entospletinib)
PDS5A (UniProt Q29RF7) | -0.001 | -0.525 (active) | 0.073 | -0.01 | 0.047
PUF60 (UniProt Q9UHX1) | -0.007 | 0.15 | -0.029 | 0.002 | 0.002
PYURF (UniProt Q96I23) | -0.346 (active) | -0.007 | -0.001 | -0.055 | -0.048
PCIF1 (UniProt Q9H4Z3) | -0.018 | -0.011 | 0.112 | 0.036 | 0.085
PPFIA2 (UniProt O75334) | 0.05 | -0.053 | -0.074 | 0.069 | -0.036
PI4K2A (UniProt Q9BTU6) | -0.006 | -0.005 | 0.074 | -0.009 | 0.001
POLR2M (UniProt P0CAP2) | 0.034 | 0 | -0.029 | -0.027 | 0.076
PIR (UniProt O00625) | 0.015 | 0.035 | -0.049 | -0.013 | -0.035
PIK3CD (UniProt O00329) | -0.059 | -0.516 (active) | 0.223 | -0.004 | 
PICALM (UniProt Q13492) | 0.02 | 0.048 | 0.003 | -0.019 | -0.005
PUF60 isoform 2 (UniProt Q9UHX1) | -0.061 | 0.23 | 0.075 | 0.026 | 0.027
PPP2R5C isoform 2 (UniProt Q13362) | -0.004 | -0.12 | 0.015 | 0.086 | 
PPIC (UniProt P45877) | 0.12 | 0.044 | 0.021 | 0.262 | 
PCBD2 (UniProt Q9H0N5) | 0.008 | 0.034 | 0.01 | -0.006 | 0.003
PTK2 (UniProt Q05397) | -0.017 | -0.137 | 0 | -0.056 | 0.175
PIP4K2A (UniProt P48426) | 0.027 | 0.024 | 0.225 | 0.007 | -0.029
POLD3 (UniProt Q15054) | 0.045 | -0.335 (active) | -0.02 | -0.03 | 0.011
PDCD10 (UniProt Q9BUL8) | -0.009 | 0.158 | -0.001 | -0.037 | 0.011
PPIL2 (UniProt Q13356) | 0.015 | -0.32 (active) | 0.019 | -0.009 | 0.014
PEX2 (UniProt P28328) | -0.055 | -0.25 | 0.042 | 0.043 | 
PIM1 isoform 2 (UniProt P11309) | 0.098 | -0.188 | 0.212 | 0.019 | 0.008
PHOSPHO2 (UniProt Q8TCD6) | -0.051 | 0.181 | -0.002 | 0.001 | -0.116
PRKACB isoform 2 (UniProt P22694) | -0.014 | -0.018 | 0.054 | 0.002 | 0.042
PDCD6IP isoform 2 (UniProt Q8WUM4) | -0.001 | -0.473 (active) | 0.019 | -0.006 | 0.018
PXMP4 (UniProt Q9Y6I8) | 0.038 | 0.295 | 0.134 | 0.021 | -0.004
